Screens from PubChem.
Sampled rows, rich in hits. Any-hit rate of the full collection: about 19%.
SARS PLpro yeast – blocks SARS-CoV papain-like protease in a yeast assay; S. cerevisiae expressing SARS-CoV PLpro, growth rescue; Potency, µM (series often up to 32.9 µM), without a hit: at the top dose activity, positive = growth rescue, usual class: activators; hit rate 0.19% among 330,000; AID 485353; calls by dose curve; note: potency is the fitted concentration of half-maximal effect; 0% is about no effect; nearly all actives have a fitted effect of over 55% in size
Pf growth 48h – P. falciparum growth inhibition at 48 hours (one generation) | P. falciparum luciferase growth in erythrocytes, 48 h | Potency, µM (highest dose often 28.7 µM), without a hit: top-dose activity change, negative = inhibition, hits mostly inhibitors | hit rate 5.9% among 310,000; note: potency is the fitted concentration of half-maximal effect; % is set by controls: 0 for no effect and ±100 for the full control effect
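Read-out is firefly luciferase luminescence from an integrated reporter in P. falciparum, so falling signal marks reduced parasite growth. Infected erythrocytes were at 2% hematocrit and 0.1% parasitemia (final) in Albumax-supplemented RPMI 1640.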
Shiga inhibitor – Shiga toxin inhibition | Vero cells, Shiga toxin protein synthesis inhibition reporter | inhibition, % at 38.7 µM | hit rate 9.2% among 290,000; in the data active = inhibition mostly above about 28%, no sharp cut-off; inactive = mostly below about 43%; note: 0% is about no effect
Pf growth 96h – P. falciparum growth inhibition at 96 hour, primary screen for plastid delayed-death inhibitors; P. falciparum luciferase reporter growth, 96 h; Potency, µM (doses to about 28.7 µM), inactives show top-dose activity change, negative = inhibition, actives largely listed as inhibitors; hit rate 6.9% among 320,000; AID 504834; note: potency is the fitted concentration of half-maximal effect; % is set by controls: 0 for no effect and ±100 for the full control effect
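Cell-based qHTS: luciferase-tagged P. falciparum in erythrocytes (2% hematocrit, 0.05% parasitemia final) incubated with compounds for 96 hours, 37 C, 5% CO2; luciferase detection reagent then added and luminescence measured.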
Cycloheximide cs – counter-screen hit for Shiga toxin inhibitors, cycloheximide. cell reporter, cycloheximide protein synthesis inhibition counterscreen. max response, %. hit rate 12% among 300,000. AID 2314; in the data active = max response mostly above about 13%, no sharp cut-off; inactive = mostly below about 14%; note: read at 38.3 µM for the half of the compounds with a filed dose; 0% is about no effect
AMA1-RON2 inh – inhibitors of Plasmodium falciparum AMA1-RON2 interaction; AlphaScreen AMA1-biotinylated RON2 peptide binding; Potency, µM (highest dose often 58.2 µM), inactives show at the highest dose activity change, negative = inhibition, most hits filed as inhibitors; hit rate 0.2% among 360,000; AID 720542;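 note: potency is the fitted concentration of half-maximal effect; 0% = vehicle wells and -100% = peptide control; nearly all actives have a fitted effect of over 45% in size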
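AMA1 (3D7) with his tag at 25 nM final met compounds first, then biotinylated RON2 peptide at 25 nM; detection used donor plus acceptor beads, 10 µg/mL apiece, read by AlphaScreen after 30 min at room temperature.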
* = called active by the depositor; i = inactive; ? = inconclusive; · = no result given; ! = not active in a repeat; [ ] = another dose, or the depositor's remark. Unless noted, calls come from the whole dose curve; as a rule, active = well fitted curve in the direction sought with a large enough effect; inconclusive = small, poorly fitted or top-dose-only effect, or another doubt; inactive = no such curve, though single readings can be large; an effect the other way counts as inactive or inconclusive.

SMILES	SARS PLpro yeast	Pf growth 48h	Shiga inhibitor	Pf growth 96h	Cycloheximide cs	AMA1-RON2 inh
C/C(=N\Nc1ccc(C(F)(F)F)cc1[N+](=O)[O-])C1CC1	6%	-1%	7	15%	-1	?
CC(=O)C1=C(O)C(=O)N(CCCCCC(=O)O)C1c1ccc(N(C)C)cc1 (stereo not drawn)	-1%	14%	-25	·	2	4%
O=C(Nc1ccccc1-c1nnc(SCc2ccc(Cl)cc2Cl)o1)c1ccccc1	-9%	-3%	-13	2.3µM*	-3	-3%
O=[N+]([O-])c1cc(-c2nnc(C34CC5CC(CC(C5)C3)C4)o2)cc([N+](=O)[O-])c1	-1%	?	-10	?	-2	-5%
O=C(Cc1nc(=O)c2ccccc2s1)Nc1ccccc1	-1%	194%	67*	102%	59*	14%
CCN(CC)C(=O)c1sc2nc(N3CCOCC3)c3c(c2c1N)CCCC3	2%	?	-18	·	-4	-8%
CCO[C@H]1OC(C(=O)O)=C[C@@H](C(C)(C)C)[C@@H]1CCCO	·	·	·	·	·	0%
CCCCc1ccc(-c2ccc(Br)cc2)nc1	8%	i	86*	?	35*	46%
O=S(=O)(c1ccc(S(=O)(=O)N2CCCC2)cc1)N1CCCCCC1	0%	-5%	-10	-2%[5.75 µM]	-2	4%
Cc1ccc(C)c(NC(=S)c2nc3ccccc3s2)c1	-4%	35%	42*	8%	26*	0%
CCN1CCN(CCc2nc3cc(NC(=O)COc4ccc(Cl)cc4)ccc3n2C)CC1	-1%	5.2µM*	-12	6.6µM*	1	14%
O=C(CSc1nc2ccccc2s1)Nc1nccs1	0%	14%	11	100%	15	1%
CC1CCN(C(=O)COC(=O)c2cc3ccccc3oc2=O)CC1	2%	·	·	·	·	-1%
O=C(O)Cc1c[nH]c2cccc(O)c12	-1%	40%	-11	-17%	-2	-19%
NS(=O)(=O)c1ccc(NC(=O)CSc2nnc(-c3ccc(O)cc3)o2)cc1	2%	-15%	-4	-2%	-3	24%
CC(=O)C(/C=N/c1cc(-c2ccc(C)cc2)nn1-c1ccccc1)=C(\C)O	15%	92%	93*	0%	56*	5%[2.32 µM]
COc1ccc(-c2csc(NC(=O)C3CC(=O)N(Cc4ccco4)C3)n2)cc1 (stereo not drawn)	-1%	?	13	?	10	-10%
Nc1ccccc1-c1ccc([N+](=O)[O-])cc1	·	·	·	·	·	-1%
CCc1noc(C)c1C(=O)N1CCSC1=Nc1cccc(Cl)c1C	-2%	?	23	2.9µM*	0	1%
Cc1ccc(S(=O)(=O)NCCC2=CCCCC2)cc1C(N)=O	·	15%	-8	10µM*	-2	-13%
CCOc1ccc(C2C(C(=O)c3ccco3)=C(O)C(=O)N2CCN2CCOCC2)cc1 (stereo not drawn)	-5%	18%	54*	32%	26*	7%
COc1ccc(-c2cc(OC(=O)c3ccc(F)cc3)c3c(C)oc(C)c3c(=O)c2)cc1	-7%	?	-6	10µM*	-4	·
O=C(CSc1nnc(-c2ccccn2)n1Cc1ccccc1)NC1CCCC1	4%	8.3µM*	-23	?	9	0%
CC(=O)Nc1ccc(OC(=O)N2CCCC2)cc1	3%	25%	·	?	2	-2%
CCCCNC(=S)NNC(=O)c1csc(CC)c1	0%	156%	34*	163%	9	100%
SMILES	SARS PLpro yeast	Pf growth 48h	Shiga inhibitor	Pf growth 96h	Cycloheximide cs	AMA1-RON2 inh
O=C(Oc1ccc(Cl)cc1)N1CCCCC1	2%	31%	49*	-4%	35*	-2%
COc1ccc(-c2csc(C(O)c3ccc(F)c(OC)c3)n2)cc1 (stereo not drawn)	·	·	·	·	·	6%
Cn1c(=O)oc2cc(S(=O)(=O)NCCC(=O)N3CCN(c4ccccc4F)CC3)ccc21	5%	?	-11	32%	4	7%
CCOC(=O)c1nn(-c2ccc(F)cc2)c(=O)c(C#N)c1C	2%	-3%	·	?	-5	-15%
CCC1=Nc2cc(C(=O)NCCCN3CCOCC3)ccc2Sc2ccccc21	8%	?	-7	?	8	-8%
NC(=O)C1CCN(C(=O)CCNS(=O)(=O)c2cc(Br)cnc2N)CC1	-4%	25%	-4	15%	-2	-3%
CC(=O)Nc1ccc(NC(=O)CCS(=O)(=O)c2ccc3c(c2)oc(=O)n3C)cc1	-1%	17%	-1	9.3µM*	-11	7%
Cc1ccc(C(=O)C2=C(O)C(=O)N(Cc3ccco3)C2c2ccc(N(C)C)cc2)o1 (stereo not drawn)	5%	?	-6	12µM*	19	0%
CN(C)C(=O)Oc1ccc(Cl)c2ccccc12	-15%	67%	15	·	5	-6%
COc1ccc2nc(NC(=O)CCN3C(=S)NC(C)(C)CC3C)sc2c1 (stereo not drawn)	28%	19%	-2	0%	10	0%
Cc1cc(C)nc(NC(=NCCc2c[nH]c3ccccc23)NC(=O)Nc2ccc(Cl)c(Cl)c2)n1	-10%	?	17	2.1µM*	-4	-8%
CCO[C@@H]1OC(C(=O)N2CCN(Cc3ccc4c(c3)OCO4)CC2)=C[C@H](c2ccc(C(F)(F)F)cc2)[C@H]1CCCO	0%	1.5µM*	-7	2.3µM*	0	4%
COc1ccc(C(=O)NC(=S)NCc2cccnc2)cc1Br	15%	-25%	-11	16%	1	20%
O=C(NC1CCCC1)c1cc(-c2ccc(F)cc2)on1	-1%	117%	96*	124%	46*	-3%
CCOC(=O)c1c(NC(=O)c2nn(CC)cc2Br)sc(C)c1C	-6%	?	3	24%	-1	17%
CCCN1CCC(=O)N([C@H](CSc2ccc(Br)cc2)Cc2ccccc2)CC1	0%	?	-6	1.9µM*	-2	-24%
COc1ccc2[nH]c(=O)c(-c3nnn(-c4ccc(Cl)nc4)n3)cc2c1	·	·	·	·	·	-9%
COc1ccc(NC(=O)Cc2ccc(Cl)c(Cl)c2)cn1	-4%	0%	36	?	9	15%
COc1cc(/C=C(\C#N)C(=O)NC2CCCCC2)ccc1OCc1ccc(C(=O)O)cc1	0%	6.6µM*	34	-9%	11	-5%
O=C1CCCN2N=C(SCC(=O)Nc3ccc(OC(F)(F)F)cc3)SC2=N1	0%	-17%	37	12µM*	-3	3%
Cc1ccc(F)c(S(=O)(=O)NC(=O)C2(C)CCN2C(=O)CCc2ccccc2)c1 (stereo not drawn)	·	·	·	·	·	5%
NS(=O)(=O)c1ccc(NC(=S)NC(=O)c2ccc3c(c2)OCO3)cc1	3%	23%	-7	28%	-3	10%
Cc1cccc(OC(C)C(=O)Nc2ccc(S(=O)(=O)N3CCCC3)cc2)c1 (stereo not drawn)	0%	?	-5	10µM*	-1	-4%
COc1ccccc1OCc1cc(C(=O)N2CCN(C)C(c3ccccc3)C2)no1 (stereo not drawn)	-11%	?	81*	3%	59*	-15%
CCCSC1=NN2CCCC(=O)N=C2S1	0%	212%	93*	71%	27*	-11%
